SMARCA2 act: increases SMARCA2 function in MMTV reporter cells. MG213 cells, MMTV-luciferase reporter, dexamethasone, overnight. AID 652017. 370,000 tested, 1% active. activation, % at 9.1 µM; in the data active = activation above about 7.8%;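 also: 0% = vehicle wells and 100% = reference activator wells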
hcDAF12 agonist: activators of H. contortus DAF-12 nuclear receptor. 370,000 tested, 1.4% active. HEK293 hcDAF-12 lit1-tk-luc reporter, luminescence; 0% DMSO, 100% Δ7-dafachronic acid. activation, % at 6.8 µM;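 active = activation above the mean of all tested compounds plus 3 SD, cut at about 5.5% in these data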;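 also: 100% = response to 3 µM Δ7-dafachronic acid high control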
ssDAF-12 act: activates DAF-12 receptor from parasite S. stercoralis | HEK293 ssDAF-12/GRIP1 lit1-tk-luc reporter, luminescence; % of 3 µM dafachronic acid response | activation, % at 6.8 µM | 370,000 tested, 1% active | AID 652126;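 active = activation above the mean over all tested compounds plus 3 SD, cut at about 0.9% in these data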;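 also: 0% = DMSO-only wells and 100% = 3 µM delta7-dafachronic acid wells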
DAX1 inh: DAX1 (NR0B1) inhibition, primary screen; HEK293T StAR-luciferase reporter, SF-1/DAX-1 repression relief; inhibition, % at 6.8 µM; 370,000 tested, 1.1% active;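 active = inhibition above the mean over all tested compounds plus 3 SD, cut at about 3.6% in these data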;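 also: 0% = DAX-1 cells with DMSO and 100% = cells lacking DAX-1 with DMSO; higher inhibition means more luminescence from relief of DAX-1 repression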
hgDAF-12 ag: agonists of H. glycines DAF-12 nuclear receptor | HEK293 GAL4-hgDAF12 UAS-luciferase reporter, agonist luminescence; normalized to butyrate control | activation, % at 6.8 µM | 370,000 tested, 1.8% active;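 active = activation above a cutoff set at the mean of all screened compounds plus 3 SD, cut at about 10% in these data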;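 also: 0% = DMSO wells and 100% = sodium butyrate wells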
Numbers without * were called inactive; . = not tested or not shown. Compounds with a hit are over-represented: about 4.2% of the library has one in this group of screens.

SMILES	SMARCA2 act	hcDAF12 agonist	ssDAF-12 act	DAX1 inh	hgDAF-12 ag
Cc1cc(C)n2nc(S(=O)(=O)N(CC(C)C)CC(C)C)nc2n1	-1.2	-0.9	1.0*	0.9	-0.4
O=C(Nc1ccc(NC(=O)c2ccccc2O)cc1)Nc1ccc(F)cc1F	-6.3	-0.6	1.6*	0.1	-0.4
CC(COc1cccc(Br)c1)CN1CCC(C(O)(c2ccccc2)c2ccccc2)CC1 (stereo unspecified)	-8.5	-2.4	-1.8	-1.6	-1.7
COC(=O)[C@]12C[C@H](CC(=O)NCC3CCCCC3)C(=O)N(CCC3=CCCCC3)C1=C[C@H](C(C)(C)C)O[C@@H]2C	-2.7	-1.0	-0.5	1.0	0.7
Cc1csc2c(=O)sc(NC(=O)c3ccco3)nc12	0.9	-0.3	-0.8	-0.1	-0.7
Nc1[nH]c(C(=O)c2ccccc2)c(-c2ccc(Cl)cc2Cl)c1C(=O)NCCc1c[nH]c2ccccc12	0.8	-2.9	-1.3	-1.6	1.9
COc1ccc(C2/C=C\CN(C(=O)c3ccccc3)CC(=O)N2Cc2cccc(F)c2)cc1 (stereo unspecified)	-2.2	1.1	-0.1	-1.2	-0.5
CCN(CC)CCCNC(=O)c1cc2c(=O)n(C)c3ccccc3c2n1C	-1.3	3.2	-0.5	3.4	3.0
CNC(=O)C1=C(C)Nc2nc3ccccc3n2C1c1ccc(F)cc1 (stereo unspecified)	1.6	-0.9	-1.0	-0.1	2.7
Cc1ccc(-n2c(SCC(=O)c3ccc(F)cc3)nnc2-c2cnccn2)cc1	-3.6	-3.2	-1.9	0.2	-0.6
CSCc1ccc(C(=O)OCc2nc3ccccc3s2)o1	4.9	6.2*	-0.3	1.1	11.7*
CC1=C(C(=O)O)CC(S(=O)(=O)O)C1(C)C (stereo unspecified)	-4.7	0.4	0.0	3.7*	1.4
O=C(CCNC(=O)c1ccccc1)N=Nc1c(O)[nH]c2ccccc12	-0.9	1.0	21.2*	0.9	-2.2
COc1ccc(C)cc1N(C(=O)COc1ccccc1)c1nc2ccccc2s1	-2.5	6.2*	0.5	0.6	4.5
Cc1csc(SC(C)C(=O)NCC2CCCCC2)n1 (stereo unspecified)	-0.6	1.1	1.0*	-0.1	-0.7
COc1cc(CCCN2CCNC[C@@H]2Cc2ccc(O)cc2)cc(OC)c1OC	-0.3	0.4	1.0*	0.8	3.1
CC(C)C(=O)N/N=C/c1ccc(OCc2ccccc2)cc1	0.6	0.1	-1.1	-1.1	4.6
Cc1ccc(OC(=O)c2ccc(S(=O)(=O)N(C)C)cc2)c(-n2nc3ccccc3n2)c1	5.2	3.2	0.5	2.9	12.0*
CCOC(=O)[C@@]12CCC3=C1N(CCC3)C(=O)[C@H](CC(=O)NCCc1ccccc1OC)C2	-1.9	-3.4	0.9*	-0.6	-1.9
O=C(Cc1cccs1)N/N=C/c1ccccc1	-2.1	0.3	-0.6	0.1	0.3
CC(C)(C)NC(=O)C(=O)N/N=C/c1cccs1	1.7	1.5	-0.3	0.7	5.5
CCOC(=O)[C@@H]1CSCCS(=O)(=O)N1C(=O)[C@H](C)NC(=O)OC(C)(C)C	-3.8	0.5	-0.4	-0.7	2.2
C/C(=C\c1ccccc1)C(=O)Nc1ccc(Cl)cn1	4.1	5.6*	0.1	3.1	11.7*
O=C(NC1CCCCC1)C(c1ccnc2ccccc12)n1c(=O)c(-c2ccco2)nc2ccccc21 (stereo unspecified)	5.3	2.0	1.1*	1.7	4.1
O=C(NCc1ccccc1)C(c1ccccc1F)n1c(=O)c(-c2cc3ccccc3[nH]2)nc2ccccc21 (stereo unspecified)	-5.8	3.4	-0.2	-1.1	0.9
SMILES	SMARCA2 act	hcDAF12 agonist	ssDAF-12 act	DAX1 inh	hgDAF-12 ag
Cc1ccc(NC(=O)CN2C(=O)NC(C)(c3ccc(Cl)cc3)C2=O)cc1 (stereo unspecified)	-3.0	-0.2	-0.3	-0.8	0.1
COC(=O)[C@]12C[C@H](CC(=O)NCC3CCCCC3)C(=O)N(CCC3=CCCCC3)C1=C[C@H](C(C)C)O[C@@H]2C1CC1	0.0	2.6	-1.5	1.2	1.9
O=C(Nc1nc2ccccc2[nH]1)C1CC1	-0.4	1.1	-1.0	-0.7	9.1
COc1ccc(NC(=O)OC(C)C)cc1	7.6	4.0	-0.4	1.8	11.1*
COc1cccc(NC(=O)[C@H](Cc2ccccc2)NC(=O)[C@@H]2Cc3ccccc3CN2)c1	2.2	0.6	-1.0	-0.9	1.3
Nc1[nH]nc2nnc(-c3c(-c4ccccc4)nn4ccccc34)cc12	.	-1.9	-1.9	.	-2.6
COc1ccc(NC(=O)c2scc(S(=O)(=O)C(C)C)c2N)cc1	7.8	4.7	1.2*	2.3	10.9*
CCOC(=O)N1CCN(c2c(NCCN3CCCCC3CC)c(=O)c2=O)CC1 (stereo unspecified)	-2.5	-0.8	-1.2	4.2*	-2.5
COC(=O)N/N=C/c1c[nH]c2ccccc12	-0.8	5.5	0.7	0.2	5.4
Cc1ccc(Nc2cc(C)nc(N3CCOCC3)n2)cc1	1.9	5.7*	0.3	0.9	4.0
O=[N+]([O-])/C=C/c1cc2ccccc2[nH]1	-0.5	5.8*	0.4	0.0	5.5
Cc1ccc(C)c(-c2nnc(NC(=O)CCS(=O)(=O)c3ccccc3)o2)c1	2.4	-1.1	0.2	-0.4	-3.2
COc1cc(SC)ccc1C(=O)Nc1c(C)cccc1C	-2.2	-2.1	-1.7	-0.6	0.0
CCc1cccc2c(C(C)c3ccccc3O)c[nH]c12 (stereo unspecified)	-4.8	3.6	2.2*	0.0	5.0
COc1ccc(-c2cnc3ccccc3n2)cc1NC(=O)CNC(=O)c1ccccc1	2.6	2.0	1.2*	2.7	5.7
O=C(NCC(=O)N1CCCC(C(F)(F)F)C1)c1ccccc1Br (stereo unspecified)	-0.7	3.7	1.3*	0.8	0.9
CN(C)c1oc(-c2ccccc2Cl)nc1C#N	-1.7	-1.1	-2.0	-0.3	-1.6
CC(=O)n1cc(Nc2ccccc2C(=O)O)c2ccccc21	1.3	2.4	0.9*	0.8	1.5
CCn1ncc(/C=N/NC(=O)c2ccc3c(c2)OCO3)c1C	4.2	-0.2	-0.8	-1.4	11.7*
O=C(O)c1cccc(-c2noc(-c3cccc(Cl)c3)n2)c1	4.9	4.2	0.3	2.5	13.0*
COc1ccc(C(=O)C2CCCN(C3Cc4ccccc4C3)C2)c(OC)c1 (stereo unspecified)	-3.8	1.3	0.9*	1.7	0.0
CN(C)CCCN1C(=O)c2oc3ccc(F)cc3c(=O)c2C1c1cccnc1 (stereo unspecified)	-0.3	0.4	0.0	0.9	11.3*
N/C(=N\OC(=O)c1ccco1)c1cccc(Br)c1	4.3	6.1*	0.1	2.7	8.4
Cc1nc2ccc(NC(=O)c3ccco3)cc2s1	7.3	0.8	-0.9	1.5	12.1*
Cc1cc(C)n2c(SCC(=O)NC3CCCCC3C)nnc2n1 (stereo unspecified)	-1.0	-1.4	-1.8	-0.2	-0.4
Cc1ccnc(Nc2nc(-c3ccc(Cl)cc3)cs2)c1	1.0	1.6	-0.8	0.5	7.2
